Source: PubChem BioAssay
The list is not random: actives were taken first. Their share in the collection is about 7.3%.
VP16 counter: Gal4-VP16 reporter inhibition counter-screen. AID 2546. Potency, µM (series often up to 53.6 µM), inactives show at the highest dose activity, negative = inhibition, actives largely listed as inhibitors. Drosophila S2 Gal4-VP16 UAS-luciferase, luminescence, 20 h. 3.5% of 310,000 active;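 note: Gal4-VP16 expression switched on by copper sulfate through the metallothionein promoter; nearly all actives have a fitted effect of over 50% in size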
Tau fluor counter: counter-screen for tau fibril formation inhibitors; Potency, µM (highest dose often 57.7 µM), inactives show top-dose activity change, negative = decrease; tau K18 P301L Alexa594 fluorescence, heparin fibrillization; 0.93% of 280,000 active; note: nearly all actives have a fitted effect of over 55% in size
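Human K18 P301L tau (15 uM unlabeled plus 0.24 uM Alexa 594-labeled, final) in 100 mM sodium acetate pH 7 was mixed with compound and 20 uM heparin and incubated 6 hr at 37 C.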
RORg inh: ROR gamma (mouse) transcription inhibition; P51450; AID 2551; Potency, µM (highest dose often 53.6 µM), for inactives: at the highest dose activity change, negative = inhibition, hits mostly inhibitors; 5.4% of 310,000 active; Drosophila S2 Gal4-RORgamma UAS-luciferase reporter, 20 h; note: nearly all actives have a fitted effect of over 60% in size
Target sequence (P51450 whole entry, looked up, the tested form may be a part): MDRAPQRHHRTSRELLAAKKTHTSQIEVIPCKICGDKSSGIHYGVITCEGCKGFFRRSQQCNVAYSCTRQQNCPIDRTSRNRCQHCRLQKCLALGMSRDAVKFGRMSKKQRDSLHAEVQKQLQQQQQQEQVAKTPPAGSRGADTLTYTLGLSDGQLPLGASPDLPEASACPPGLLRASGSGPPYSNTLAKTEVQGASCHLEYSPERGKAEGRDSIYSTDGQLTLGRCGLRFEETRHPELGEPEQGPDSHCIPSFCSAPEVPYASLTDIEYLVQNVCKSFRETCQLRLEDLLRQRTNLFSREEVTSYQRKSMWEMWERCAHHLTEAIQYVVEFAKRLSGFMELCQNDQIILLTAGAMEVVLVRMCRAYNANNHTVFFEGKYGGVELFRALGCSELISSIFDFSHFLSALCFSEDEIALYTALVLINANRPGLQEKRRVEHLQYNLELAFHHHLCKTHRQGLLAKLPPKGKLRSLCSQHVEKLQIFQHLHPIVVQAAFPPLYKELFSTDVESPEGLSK
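ROR gamma transcriptional activity was tracked as Gal4-UAS luciferase output in stably transfected Drosophila Schneider cells, with compound added 1 hr before 700 uM copper sulfate induction and a 20 hr ambient-temperature incubation.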
Tau fibril FP: tau fibrillization inhibition (FP); Potency, µM (highest dose often 57.7 µM), for inactives: at the top dose activity, negative = inhibition, usual class: inhibitors; 0.39% of 280,000 active; K18 P301L tau heparin fibrillization, Alexa594 FP, 6 h; AID 1468; P10636; note: nearly all actives have a fitted effect of over 55% in size
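FP of Alexa 594-tau after heparin (20 uM) induction. Substrate: human K18 P301L, 15 uM unlabeled, 0.24 uM labeled. Buffer 100 mM sodium acetate pH 7. 6 hr, 37 C.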
Tau fibril ThT: blocks human tau fibril formation measured by thioflavin T | P10636 | Potency, µM (doses to about 57.4 µM), without a hit: at the top dose activity, negative = inhibition, hits mostly inhibitors | 2.1% of 270,000 active | recombinant tau K18 P301L (four-repeat tau fragment), heparin-induced fibrillization, ThT fluorescence; note: nearly all actives have a fitted effect of over 55% in size
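Heparin-induced fibrillization of the P301L-mutant K18 repeat-domain fragment of human tau was followed by ThT binding in quantitative high-throughput format.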
The depositor's hits bear a star; [ ] = remark or other dose. Calls come from the whole dose curve; as a rule, active = well fitted curve in the direction sought with a large enough effect; inconclusive = small, poorly fitted or top-dose-only effect, or another doubt; inactive = no such curve, though single readings can be large; an effect the other way counts as inactive or inconclusive. % is set by controls: 0 for no effect and ±100 for the full control effect; potency is the fitted concentration of half-maximal effect.

For O=C1N/C(=N\N=C\c2cccs2)SC1Cc1cccc(Cl)c1 (configuration not stated) the results were VP16 counter 0.71µM*, Tau fluor counter 3%, RORg inh 0.5µM*, Tau fibril FP 4% and Tau fibril ThT 4%.
Cc1cc(C2=NNC(=NC3CC3)SC2)c(C)n1-c1ccccc1F was read as VP16 counter 0.71µM*, Tau fluor counter 1%, RORg inh 1.1µM*, Tau fibril FP -3% and Tau fibril ThT 8%.
`CCOC(=O)N/N=C1/C[C@@H](O)[C@@H](O)[C@@H]2[C@@H]3C(=O)N(C[C@@H]4CCCO4)C(=O)[C@H]3CC[C@@H]12` gave VP16 counter -6%[10 µM], Tau fluor counter -12%[11.6 µM], RORg inh 23%[10 µM], Tau fibril FP -14%[11.6 µM] and Tau fibril ThT -9%[11.5 µM].
`C/C(=C\CO)CCO` gave VP16 counter -5%, Tau fluor counter 3%, RORg inh 15%, Tau fibril FP -10% and Tau fibril ThT 3%.
Cc1ccccc1C(=O)N(Cc1ccc(N(C)C)cc1)Cc1ccco1 was read as Tau fluor counter -21%, Tau fibril FP 11% and Tau fibril ThT inconclusive.
S=C1NCN(Cc2ccccc2)CN1C1CCCCC1 was read as VP16 counter 4µM*, Tau fluor counter -1%, RORg inh 0.79µM*, Tau fibril FP -1% and Tau fibril ThT -6%.
`COc1ccc(C2CC(=O)Nc3c2c(=O)[nH]c2nc4ccccc4n32)cc1` (configuration not stated) gave Tau fluor counter -8%, Tau fibril FP -3% and Tau fibril ThT -8%.
For CCOC(=O)c1ccc(N2C(=O)c3[nH]nc(-c4ccc(C)cc4)c3C2c2ccc(O)c(OCC)c2)cc1 (configuration not stated) the results were Tau fluor counter inconclusive, Tau fibril FP inconclusive and Tau fibril ThT 0%.
Screening COc1ccc(N/N=C(\C#N)C(=N)SCc2ccccc2)cc1 returned VP16 counter 16µM*, Tau fluor counter inconclusive, RORg inh inconclusive, Tau fibril FP 5% and Tau fibril ThT 14µM*.
CCCN1CCN(CCNC(=O)Nc2cc(C)ccc2OC)CC1 was read as Tau fluor counter -2%, Tau fibril FP 0% and Tau fibril ThT 0%.
`Cc1cc(C)c2nc(NNC(=O)c3ccc(S(=O)(=O)N4CCc5ccccc5C4)cc3)sc2c1` gave VP16 counter 3.2µM*, Tau fluor counter inconclusive, RORg inh 1.6µM*, Tau fibril FP 3% and Tau fibril ThT -17%.
`Cc1cccc(-n2c(CCc3ccccc3)nnc2SCC(=O)c2ccccc2)c1` gave VP16 counter 11µM*, Tau fluor counter -15%, RORg inh inconclusive, Tau fibril FP -8% and Tau fibril ThT inconclusive.
For Cc1ccc(NC(=O)c2ccc(F)c(S(=O)(=O)N3CCc4ccccc4C3)c2)cc1F the results were Tau fluor counter inconclusive, Tau fibril FP inconclusive and Tau fibril ThT 3%.
COc1nc2cc(C)ccc2cc1-c1noc(-c2cccnc2)n1 was read as VP16 counter -18%, Tau fluor counter -7%, RORg inh -3%, Tau fibril FP -4% and Tau fibril ThT -12%.
`CCCCSCc1nc2ccccn2c1Br` gave VP16 counter -5%, Tau fluor counter 2%, RORg inh 11µM*, Tau fibril FP 12% and Tau fibril ThT -1%.
`COc1ccc(N=Nc2c(C)n[nH]c2C)cc1` gave VP16 counter 24% and RORg inh -17%.
For Cc1ccc(SC2=C(Sc3ccc(C)cc3)C(=O)c3ccccc3C2=O)cc1 the results were VP16 counter -6%, Tau fluor counter 2.5µM*[quencher], RORg inh 28%, Tau fibril FP 14µM* and Tau fibril ThT 3.2µM*.
`COc1ccc(Cc2nnc(N/N=C/c3ccc(O)cc3)[nH]c2=O)cc1OC` gave VP16 counter 4µM*, Tau fluor counter -14%, RORg inh 2.2µM*, Tau fibril FP -6% and Tau fibril ThT -9%.
